This is an account of results in PubChem BioAssay.

Values joined by “and” are separate entries in the source; they are usually repeats but may differ in a detail not shown here. Equal entries are not always repeated. Active and inactive are the calls of the source.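 Rule for the calls, unless noted: active = compounds whose cell count with miR-34 switched on is under 0.7 times the count with it off; inactive = the rest.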

For test [1], the system named is Hepatitis C virus NS3 helicase. Briefly: HCV NS3 helicase inhibitors, primary screen, biochemical, fluorescence polarization, NIH Clinical Collection (AID 743270; call rule not given here). The following applies: NS3 helicase binding to Cy5-dT15 DNA, stronger effect = higher value, concentration not given here. (Polarisation of emitted light reports the rotation of a fluorescent probe.)
Test [2] addresses 6-phosphogluconate dehydrogenase, decarboxylating (Homo sapiens) (UniProt P52209). Nature of the test: 6PGD enzyme inhibitors, primary screen, biochemical, human, recombinant enzyme, NADPH absorbance (AID 1159550;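 active = at least 20% inhibition of 6-phosphogluconate dehydrogenase activity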). The following applies: recombinant 6PGD, NADPH absorbance 341 nm; at 10 µM; stronger effect = higher value.
A short description of test [3]: modulation of C. elegans fzo-1 (AID 1259413; call rule not given here;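 note: fzo-1 mutant C. elegans worms in liquid wells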). To be noted: C. elegans fzo-1 modulator screen, mean read-out; stronger effect = higher value.
A short description of test [4]: differential killing of epithelial or mesenchymal cells, primary screen, imaging, PC-3E GFP, TEM4-18 mCherry, co-culture (AID 1345086;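 active = compounds killing one labelled cell type while sparing the other, by normalised counts and ratio limits, not self-fluorescent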;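 for all read-outs here: cells exposed to compound for 72 h before imaging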;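 for red/green cell ratio (normalised): normalised mesenchymal count divided by normalised epithelial count so high means epithelial killing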). The following applies: imaging cell counts, at 1 µM; for red/green cell ratio (normalised): actives lie on both sides, counts scaled to control wells, 1 = unselective.
Test [5] can be described thus: sensitizers of A549 cells to miR-34 induction, primary screen, imaging, A549 dox-inducible miR-34, nuclei and caspase counts (AID 1347080). To be noted: A549 miR-34 inducible, Hoechst nuclei count, 48 h.
Test [6] can be described thus: survival rescue of mitochondrial mutant cells in low glucose, primary screen, MELAS cybrids, Rieske KO mouse fibroblasts, CellTiter-Glo (AID 1508586;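 active = mean z-score across replicates of 1.96 or higher in either the MELAS or the Rieske mutant cell line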;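 note: z relative to plate mean and SD of compound and empty wells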). (ATP-based viability assays read luminescence as a measure of living cells.)
In test [7] the target is NAD(+) hydrolase SARM1 (Homo sapiens) (UniProt Q6SZW1). Nature of the test: SARM1 TIR NADase inhibitors, cell lysate, NAD-Glo luminescence (AID 1508614;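 active = compound whose remaining NAD level is above about 45 nM, limit read from the data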;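 note: higher remaining NAD means stronger inhibition of SARM1 NADase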). To be noted: SAM-TIR HEK293T lysate NADase, at 1 µM, stronger effect = higher value.
For test [8], the target named is Mitogen-activated protein kinase 7 (Homo sapiens) (UniProt Q13164). Nature of the test: ERK5 transactivation activators in reporter cells, primary screen, cell-based, HTS (AID 1508626;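 active = luciferase signal above three times the same-plate solvent-only control wells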;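 note: luciferase driven by Gal4-ERK5 fusion binding five Gal4 sites before minimal TATA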). To be noted: HeLa Gal4-ERK5 transactivation, 18 h, at 5 µM, stronger effect = higher value.
Test [9] in a line: viability rescue of complex I mutant cybrids, primary screen, cell-based, galactose medium, ATP luminescence (AID 1645843;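 active = z-score of at least 1.8 in each of two replicates, scored against plate mean and spread of sample wells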;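 note: positive z means more ATP and so rescue of galactose-driven cybrid death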). To be noted: complex I mutant cybrid cells, 72 h, stronger effect = higher value.
The nature of test [10]: liver-stage malaria parasite growth inhibition, primary screen, cell-based, HepG2, luciferase luminescence, HepG2 viability (AID 624349; in the data active = parasite load remaining mostly below about 12%, no sharp cut-off; inactive = mostly above about 10%;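 note: 100% = mean of DMSO negative control wells on the same plate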). To be noted: P. berghei liver stage in HepG2, luciferase luminescence, concentration not given here; parasite load remaining: stronger effect = lower value; viability: measured here: HepG2 viability without parasites.
[11] abbreviates: measured here: epithelial PC-3E GFP cell survival.
Where [12] appears, read: measured here: mesenchymal TEM4-18 mCherry cell survival.
[13] abbreviates: stronger effect = lower value, cell number ratio, induced over uninduced.
The mark [14] stands for this setting: measured here: relative caspase fold change +Dox/-Dox.
The mark [15] stands for this setting: measured here: total cells with miR-34 induction, stronger effect = lower value.
[16] abbreviates: measured here: total cells without miR-34 induction.
The mark [17] stands for this setting: MELAS cybrid survival, CellTiter-Glo 48 h, stronger effect = higher value.
Setting [18] is: Rieske KO mouse fibroblast survival, CellTiter-Glo 72 h.

Chain of Mitogen-activated protein kinase 7 (Homo sapiens) (Q13164 whole entry, looked up, the tested form may be a part): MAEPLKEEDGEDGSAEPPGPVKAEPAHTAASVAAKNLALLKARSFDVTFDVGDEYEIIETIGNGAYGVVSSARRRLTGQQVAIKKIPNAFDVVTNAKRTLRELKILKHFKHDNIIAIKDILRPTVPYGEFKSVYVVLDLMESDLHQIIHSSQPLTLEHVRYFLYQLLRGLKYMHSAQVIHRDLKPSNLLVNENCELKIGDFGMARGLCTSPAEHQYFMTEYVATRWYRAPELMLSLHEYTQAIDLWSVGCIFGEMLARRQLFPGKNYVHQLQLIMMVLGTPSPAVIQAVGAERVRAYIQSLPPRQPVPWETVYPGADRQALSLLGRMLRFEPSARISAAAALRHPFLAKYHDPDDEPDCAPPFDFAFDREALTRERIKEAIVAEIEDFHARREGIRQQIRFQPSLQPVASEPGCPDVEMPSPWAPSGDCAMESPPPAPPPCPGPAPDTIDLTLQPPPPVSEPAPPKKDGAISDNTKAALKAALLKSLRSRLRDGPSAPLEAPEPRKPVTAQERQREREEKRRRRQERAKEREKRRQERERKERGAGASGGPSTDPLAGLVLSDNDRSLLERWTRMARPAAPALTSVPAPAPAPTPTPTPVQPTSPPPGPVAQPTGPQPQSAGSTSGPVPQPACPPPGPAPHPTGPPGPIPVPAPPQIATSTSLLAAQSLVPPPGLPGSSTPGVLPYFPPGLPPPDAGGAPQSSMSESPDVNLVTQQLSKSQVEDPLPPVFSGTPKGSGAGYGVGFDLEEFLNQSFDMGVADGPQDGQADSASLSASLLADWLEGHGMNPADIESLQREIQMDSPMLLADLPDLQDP
Chain of 6-phosphogluconate dehydrogenase, decarboxylating (Homo sapiens) (P52209 whole entry, looked up): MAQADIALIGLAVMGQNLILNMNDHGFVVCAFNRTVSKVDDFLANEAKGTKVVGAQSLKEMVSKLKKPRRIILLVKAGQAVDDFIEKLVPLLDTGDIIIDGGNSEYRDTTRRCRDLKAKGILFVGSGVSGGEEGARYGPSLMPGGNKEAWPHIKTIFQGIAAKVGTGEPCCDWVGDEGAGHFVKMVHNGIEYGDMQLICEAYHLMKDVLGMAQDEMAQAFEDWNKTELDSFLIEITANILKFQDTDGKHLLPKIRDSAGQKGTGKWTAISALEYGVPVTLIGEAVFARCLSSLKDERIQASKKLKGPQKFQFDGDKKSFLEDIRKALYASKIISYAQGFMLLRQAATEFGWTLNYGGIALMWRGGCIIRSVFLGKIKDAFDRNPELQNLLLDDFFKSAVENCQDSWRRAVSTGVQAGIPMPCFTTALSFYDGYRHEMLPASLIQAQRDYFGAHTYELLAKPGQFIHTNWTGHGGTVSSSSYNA
Chain of NAD(+) hydrolase SARM1 (Homo sapiens) (Q6SZW1 whole entry, looked up, the tested form may be a part): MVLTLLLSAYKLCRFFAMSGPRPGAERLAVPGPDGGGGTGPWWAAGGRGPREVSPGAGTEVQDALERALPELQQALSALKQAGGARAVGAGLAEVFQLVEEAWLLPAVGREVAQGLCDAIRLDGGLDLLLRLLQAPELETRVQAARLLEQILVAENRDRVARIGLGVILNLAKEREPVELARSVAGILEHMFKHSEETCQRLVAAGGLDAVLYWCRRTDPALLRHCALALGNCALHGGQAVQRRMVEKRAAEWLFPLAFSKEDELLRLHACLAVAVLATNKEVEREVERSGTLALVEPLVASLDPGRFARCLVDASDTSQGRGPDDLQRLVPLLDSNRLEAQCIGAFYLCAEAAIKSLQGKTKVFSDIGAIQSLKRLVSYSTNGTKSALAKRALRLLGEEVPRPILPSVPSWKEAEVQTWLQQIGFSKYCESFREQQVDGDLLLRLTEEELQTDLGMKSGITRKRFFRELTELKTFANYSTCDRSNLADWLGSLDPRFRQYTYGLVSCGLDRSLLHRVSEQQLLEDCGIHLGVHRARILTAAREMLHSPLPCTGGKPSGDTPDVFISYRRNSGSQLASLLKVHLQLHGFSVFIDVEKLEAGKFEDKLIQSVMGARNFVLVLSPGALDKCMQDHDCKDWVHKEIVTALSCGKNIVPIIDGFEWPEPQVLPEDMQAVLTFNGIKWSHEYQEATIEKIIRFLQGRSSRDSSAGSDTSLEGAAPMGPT

By inhibition is commonly meant the drop in the measured response relative to a control, in per cent. In the case of `C[C@H]1COc2c(N3CCN(C)CC3)c(F)cc3c(=O)c(C(=O)O)cn1c23`, the values for the inhibition in test [1] and in [2] were -3.56% (inactive) and 0.836% (inactive), respectively. Besides, in [3], the mean signal is 274 (inactive). For the same molecule, the red/green cell ratio (normalised) in test [4] was 1.01 (inactive). For the same molecule, the normalised cell number in [4] (setting [11]) turned out to be 1.12; in test [4] (setting [12]) it was 1.13. Further, the fold change in test [5] (setting [13]) was 0.893 (inactive) and 0.857 (inactive); in [5] (setting [14]), 6.58 and 0.734. In addition, the cell count is 11000 and 8630 in [5] (setting [15]); 12300 and 10100 in [5] (setting [16]). In addition, the z-score in [6] (setting [17]) is -0.0762 (inactive); in test [6] (setting [18]), -0.528; in test [9] it was -0.45 (inactive). The remaining NAD in test [7] was 10 nM (inactive). For the same molecule, the luciferase signal in test [8] is 296 AU (inactive).

By viability is commonly meant a read-out of living cells in per cent, often relative to untreated cells. For `Cc1occc(=O)c1O`, the parasite load remaining in test [10] is 65.4% (inactive). In test [10], the viability came out at 68.2%. For the same molecule, the inhibition was -7.21% (inactive) in test [1] and 8.86% (inactive) in [2]. In test [3], the mean signal was 263 (inactive). Besides, in test [4], the red/green cell ratio (normalised) is 0.9 (inactive). For the same molecule, the values for the normalised cell number in [4] (setting [11]) and in test [4] (setting [12]) were 1.16 and 1.05, respectively. Further, the fold change in [5] (setting [13]) was 1.32 (inactive); in test [5] (setting [14]), 0.534. For the same molecule, the cell count worked out at 9050 in test [5] (setting [15]) and 6830 in test [5] (setting [16]). Also, the luciferase signal in [8] is 52 AU (inactive). Also, in test [9], the z-score is 0.51 (inactive).

As for `O=[N+]([O-])c1cccc2cn[nH]c12`, the parasite load remaining in test [10] was 55.2% (inactive). The viability in [10] stood at 68.7%. Moreover, the inhibition in [1] was 1.53% (inactive); in test [2] it was -14.4% (inactive). The mean signal in test [3] is 242 (inactive). Moreover, the red/green cell ratio (normalised) in test [4] was 0.79 (inactive). The results for the normalised cell number in test [4] (setting [11]) and in test [4] (setting [12]) were 1.44 and 1.13, respectively. Further, the fold change in [5] (setting [13]) is 1.03 (inactive) and 0.867 (inactive) and 0.91 (inactive); in test [5] (setting [14]), 0.865 and 1.54 and 0.678. Also, the cell count was 10200 and 8750 and 8260 in test [5] (setting [15]); 9850 and 10100 and 9080 in test [5] (setting [16]). In addition, the z-score in test [9] is 0.295 (inactive) and 0.3 (inactive) and -0.14 (inactive).

Turning to `O=c1ccc2ccc(O)c(O)c2o1`, the inhibition in [2] was 2.02% (inactive). For the same molecule, the fold change in [5] (setting [13]) was 0.898 (inactive) and 0.94 (inactive); in test [5] (setting [14]), 1.4 and 0.597. For the same molecule, the cell count is 7930 and 10100 in [5] (setting [15]); 8840 and 10800 in test [5] (setting [16]). The z-score in test [6] (setting [17]) was -0.407 (inactive); in test [6] (setting [18]) it was 0.783; in test [9] it was -0.93 (inactive). The luciferase signal in [8] is 64 AU (inactive).

As for `Cc1cccc(C)c1NC(=O)C1CCCCN1C` (centres undefined), the parasite load remaining in test [10] was 174% (inactive) and 77.7% (inactive) and 69.1% (inactive). Besides, in test [10], the viability is 85.7% and 198% and 72.6%. Further, the inhibition in test [1] was -2.84% (inactive); in [2], 10.7% (inactive). Moreover, the mean signal in test [3] is 253 (inactive). The red/green cell ratio (normalised) in test [4] is 1.21 (inactive). Also, the normalised cell number in test [4] (setting [11]) was 1.19; in test [4] (setting [12]), 1.44. The fold change in test [5] (setting [13]) was 0.977 (inactive) and 0.928 (inactive) and 0.875 (inactive); in [5] (setting [14]), 1.53 and 0.775 and 2.13. The cell count was 8050 and 8030 and 11600 in [5] (setting [15]); 8240 and 8660 and 13200 in test [5] (setting [16]). Also, the z-score in test [6] (setting [17]) was -0.27 (inactive) and -0.937 (inactive); in [6] (setting [18]) it was -0.166 and -1.35; in [9], 0.56 (inactive). The remaining NAD in test [7] was 10 nM (inactive). In addition, the luciferase signal in [8] was 68 AU (inactive).

For the molecule `CC1(C)C(=O)CC[C@@]2(C)C1C[C@@H](O)[C@@]1(C)C3=CC(=O)O[C@@H](c4ccoc4)[C@]3(C)CCC21` (some centres undefined), in [2], the inhibition was -10.8% (inactive).
